Experimental findings from article PMC5540273 (PLoS ONE, 2017) are described below.

Some test systems named below: PAK6; PAK7; PDGFRA; PDGFRB; PDPK1; PFTAIRE2.
Common to all, as to conditions: concentration: 1 μM, replicates: in singlicate; n = 1
The subject of another experiment is T1, PCTK1.
T1 construct: gene CDK16

A further experiment deals with T2, PCTK2.
T2 construct: gene CDK17

In another experiment the test system is T3, PCTK3.
T3 construct: gene CDK18

A further experiment has as its system T4, PFTK1.
T4 construct: gene CDK14
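Note: KINOMEscan kinase panel screen.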

For `Cl.Oc1ccc(-c2nc(-c3ccccc3)[nH]c2-c2ccncc2)cc1` [SB-428218], the “%Inh” value came out at 0% in the experiment on PAK6; 0% in the experiment on PAK7; 4% with PCTK1; 0% in the experiment on PCTK2; 20% in the experiment with PCTK3; 0% in the experiment with PDGFRA. For the same molecule, the “%Inh” value is on record as 13% in the experiment with PDGFRB, 0% in the experiment on PDPK1, 0% in the experiment with PFTAIRE2 and 21% in the experiment with PFTK1.

As to `Cc1ccc(NC(=O)Nc2cccc(Cl)c2)cc1-c1ccc(C(=O)Nc2ccncc2)cc1` [GSK1398468], the “%Inh” value with PAK6 was determined as 0%; in the experiment with PAK7, 1%; in the experiment on PCTK1 it was 0%; in the experiment on PCTK2, 0%; in the experiment with PCTK3 it was 0%; with PDGFRA, 43%. In addition, the “%Inh” value with PDGFRB is 99.9%; in the experiment with PDPK1 it was 0%; in the experiment with PFTAIRE2, 16%; in the experiment with PFTK1, 20%.

With `CCn1c(-c2cccnc2O)nc2cnccc21` [SB-736715], the “%Inh” value with PAK6 is 0%; in the experiment on PAK7, 3%; in the experiment on PCTK1 it was 0%; in the experiment with PCTK2 it was 0%; in the experiment on PCTK3, 0%; with PDGFRA, 0%. Also, the “%Inh” value with PDGFRB worked out at 0%; with PDPK1 it was 0%; with PFTAIRE2 it was 11%; in the experiment with PFTK1, 0%.

Turning to `Cc1cccc(-c2nc(C)cc(Nc3ccncc3)n2)n1` [GSK257997], the “%Inh” value in the experiment on PAK6 is 0%; with PAK7, 0%; in the experiment with PCTK1, 9%; in the experiment on PCTK2, 0%; in the experiment with PCTK3, 15%; in the experiment on PDGFRA, 0%. Further, the “%Inh” value in the experiment on PDGFRB was 11%; with PDPK1, 0%; with PFTAIRE2, 14%; in the experiment on PFTK1, 24%.

Take `O=C1NC(=O)C(N2CCc3ccccc32)=C1c1ccccc1Cl` [SB-373598]: the “%Inh” value was 55% in the experiment on PAK6; 0% in the experiment with PAK7; 3% in the experiment on PCTK1; 1% in the experiment on PCTK2; 17% in the experiment on PCTK3; 0% in the experiment on PDGFRA. Besides, the “%Inh” value with PDGFRB was 4%; in the experiment on PDPK1, 32%; in the experiment with PFTAIRE2, 9%; in the experiment on PFTK1 it was 0%.

Turning to `O=C(Nc1ccc2c(c1)OCO2)NC1CCN(c2ccnc(Nc3ccc(F)cc3)n2)C1` (stereo not drawn) [GSK1379724], the “%Inh” value amounted to 22% in the experiment on PAK6; 0% with PAK7; 3% in the experiment with PCTK1; 0% in the experiment on PCTK2; 3% in the experiment with PCTK3; 0% in the experiment on PDGFRA. The “%Inh” value is on record as 31% in the experiment with PDGFRB, 0% with PDPK1, 8% with PFTAIRE2 and 8% in the experiment with PFTK1.

`COc1ccccc1-c1ccc2c(NC(=O)C3CC3)n[nH]c2n1` [SB-711239]: the “%Inh” value stood at 54% in the experiment with PAK6; 4% with PAK7; 1% with PCTK1; 0% with PCTK2; 27% in the experiment with PCTK3; 0% in the experiment on PDGFRA. The “%Inh” value in the experiment with PDGFRB is 0%; with PDPK1, 13%; in the experiment with PFTAIRE2, 9%; with PFTK1, 2%.

In the case of `Cl.O=C(Nc1cccc(-c2nn3ncccc3c2-c2ccnc(Nc3cccnc3)n2)c1)c1c(F)cccc1F` [GSK312879], the “%Inh” value in the experiment with PAK6 turned out to be 0%; in the experiment on PAK7 it was 10%; with PCTK1 it was 1%; with PCTK2, 0%; in the experiment with PCTK3, 0%; in the experiment with PDGFRA, 0%. The “%Inh” value came out at 77% with PDGFRB, 28% in the experiment with PDPK1, 22% in the experiment on PFTAIRE2 and 9% with PFTK1.

In the case of `CC(C)(C)c1ccc(C(=O)Nc2cn3cc(Cl)ccc3n2)cc1`, the “%Inh” value in the experiment on PAK6 was determined as 0%; with PAK7, 27%; in the experiment with PCTK1, 0%; in the experiment on PCTK2, 0%; in the experiment on PCTK3, 0%; in the experiment on PDGFRA, 12%. The “%Inh” value with PDGFRB is reported as 71%; in the experiment with PDPK1, 0%; with PFTAIRE2 it was 0%; with PFTK1 it was 0%.

On to `Cc1ccc(C(=O)Nc2ccc(Nc3ccnc4cc(-c5ccccn5)ccc34)cc2O)cc1.Cl` [GW440146], for which the “%Inh” value with PAK6 was determined as 8%; in the experiment on PAK7, 0%; in the experiment with PCTK1, 0%; in the experiment on PCTK2, 0%; in the experiment on PCTK3 it was 24%; in the experiment with PDGFRA it was 54%. Further, the “%Inh” value came to 86% with PDGFRB, 0% in the experiment on PDPK1, 26% in the experiment on PFTAIRE2 and 18% in the experiment with PFTK1.

As for `COc1ccc(Nc2nccc(NCCNC(=O)Nc3ccccc3F)n2)cc1` [GSK1379901], the “%Inh” value with PAK6 is listed as 0%; in the experiment on PAK7 it was 0%; in the experiment on PCTK1, 4%; with PCTK2, 0%; in the experiment on PCTK3, 0%; in the experiment on PDGFRA it was 0%. In addition, the “%Inh” value with PDGFRB was 70%; in the experiment on PDPK1, 0%; with PFTAIRE2 it was 3%; in the experiment with PFTK1 it was 26%.

As for `O=C(O)COc1ncnc2cc(-c3ccc4[nH]ncc4c3)sc12`, the “%Inh” value in the experiment with PAK6 is 0%; in the experiment on PAK7 it was 7%; with PCTK1, 17%; in the experiment with PCTK2, 0%; in the experiment with PCTK3, 0%; with PDGFRA, 45%. The “%Inh” value in the experiment with PDGFRB is listed as 31%; in the experiment on PDPK1, 0%; with PFTAIRE2, 0%; with PFTK1, 12%.

On to `COc1ccccc1CNC(=O)c1cc(C(=O)c2ccccc2C)c[nH]1` [GSK364507], for which the “%Inh” value is recorded as 0% with PAK6; 0% with PAK7; 4% in the experiment with PCTK1; 0% with PCTK2; 27% in the experiment on PCTK3; 0% with PDGFRA. The “%Inh” value in the experiment on PDGFRB is reported as 52%; with PDPK1, 0%; with PFTAIRE2, 0%; with PFTK1, 22%.

`Fc1cccc(COc2nnc(-c3ccc4c(c3)CCO4)o2)c1`: the “%Inh” value is on record as 38% with PAK6; 17% in the experiment with PAK7; 8% with PCTK1; 6% in the experiment on PCTK2; 0% in the experiment with PCTK3; 28% with PDGFRA. Further, the “%Inh” value is reported as 0% in the experiment with PDGFRB, 0% in the experiment on PDPK1, 7% with PFTAIRE2 and 2% with PFTK1.

As to `O=C(Nc1ccccc1)Nc1cccc(Oc2ccc3nccn3n2)c1`, the “%Inh” value was found to be 0% with PAK6; 29% in the experiment on PAK7; 0% with PCTK1; 5% in the experiment with PCTK2; 0% in the experiment on PCTK3; 98.9% in the experiment on PDGFRA. In addition, the “%Inh” value in the experiment with PDGFRB was 100%; in the experiment with PDPK1 it was 0%; in the experiment on PFTAIRE2, 57%; in the experiment on PFTK1, 0%.

In the case of `COc1cc2ncnc(Nc3ccc4nc(-c5ccccc5)[nH]c4c3)c2cc1OC.Cl` [GW282450], the “%Inh” value in the experiment on PAK6 turned out to be 11%; with PAK7 it was 12%; in the experiment with PCTK1, 0%; in the experiment with PCTK2, 0%; in the experiment with PCTK3 it was 1%; in the experiment with PDGFRA it was 0%. In addition, the “%Inh” value with PDGFRB was 28%; with PDPK1 it was 0%; in the experiment on PFTAIRE2, 8%; in the experiment on PFTK1 it was 19%.

As for `COc1ccc(Nc2nccc(-c3cccc(NC(=O)c4cc5cc(F)ccc5[nH]4)c3)n2)cc1` [GSK1229782], the “%Inh” value stood at 11% in the experiment with PAK6; 51% in the experiment with PAK7; 1% with PCTK1; 18% in the experiment with PCTK2; 7% in the experiment on PCTK3; 33% in the experiment with PDGFRA. The “%Inh” value is recorded as 61% with PDGFRB, 21% in the experiment with PDPK1, 30% in the experiment with PFTAIRE2 and 24% in the experiment on PFTK1.

As for `CN1C(=O)C(Nc2ccc(Cl)c(C(=O)O)c2)=C(c2ccc(Cl)cc2)C1=O` [SB-404290], the “%Inh” value with PAK6 turned out to be 0%; in the experiment on PAK7 it was 10%; with PCTK1, 0%; in the experiment on PCTK2, 6%; in the experiment on PCTK3, 0%; in the experiment with PDGFRA, 27%. Also, the “%Inh” value in the experiment with PDGFRB is given as 0%; in the experiment with PDPK1, 0%; in the experiment on PFTAIRE2 it was 11%; with PFTK1, 0%.
